# Assay outcomes from PubChem.
# These entries were drawn from the full list.
# aSyn UTR act = Activators via SNCA 5'UTR binding, MLPCN. 7.1% of 300,000 active. activity score, % (tested at 7.5 µM), hits read low. AID 1814. alpha-synuclein 5'UTR reporter, activators screen; in the data active means activity score below about -60%
# Numbers stand for hits; i = inactive.
SMILES,aSyn UTR act
Cc1cc(C)cc(OCCn2nnc3ccccc32)c1,-126
CN1c2ccccc2C(O)=C(C(=O)Nc2ccccc2)S1(=O)=O,-84
COc1ccc(OCc2cc(C(=O)NCCc3ccccc3)no2)c(Cl)c1,-95
CSc1cccc(NC(=O)/C=C/c2cccc(Cl)c2)c1,-218.0
Cc1ccc(OCc2ccc([N+](=O)[O-])cc2)c([N+](=O)[O-])n1,-115
Nc1c(Cl)cc(C2=NCCn3c2c2ccc([N+](=O)[O-])cc2[n+]3[O-])cc1Cl,i
O=C(Nc1ccc(-c2cn3c(n2)SCC3)cc1)c1ccc2ccccc2n1,-186
Cn1cccc1/C=C1\SC(=O)N(c2ccc(O)cc2)C1=O,-144
COc1ccc(-c2cc(C(=O)NC3CCCC3)no2)cc1,-121
Cn1nc([N+](=O)[O-])nc1Sc1nnc(-c2ccccc2)o1,i
CO/N=C/c1ccc(Oc2ccc(C)cc2)c([N+](=O)[O-])c1,-90
c1ccc(OCCSc2nnnn2C2CCCCC2)cc1,-121.7
COc1ccc2nc(Nc3nc(CSc4nc5ccccc5[nH]4)cc(=O)[nH]3)nc(C)c2c1,i
O=C(Nc1sc2c(c1C(=O)O)CCC2)c1ccco1,-62
O=C(CSc1nnc2sc3ccccc3n12)c1ccco1,-118
Cc1ccc(-c2ccc(SCC(=O)c3ccccc3)nn2)cc1,-64.9
Cc1ccc(O)c(-c2cc(-c3ccc(F)cc3)no2)c1,-109
COc1cccc(C2C(C#N)=C(N)OC(C(C)(C)C)=C2C#N)c1 (stereo unspecified),-115
O=C(NCC(=O)N1CCN(c2ncccn2)CC1)c1cccs1,-66
CCC(=O)Oc1ccc(-c2cnc3ccccc3n2)cc1,-99.3
COc1ccc(Nc2nc3ccccc3s2)cc1,-159
CSc1ccc2c(c1)C(N1CCN(C)CC1)Cc1ccc(F)cc1S2 (stereo unspecified),i
O=C(CSCc1ccccc1Cl)Nc1ccc2c(c1)OCCO2,-151.7
Cc1cccc(Nc2nc3ccccc3s2)c1C,-181
CCOC(=O)c1ccc(COC(=O)c2ccc(-c3nnc(-c4ccccc4)o3)cc2)o1,-91
SMILES,aSyn UTR act
NC(=S)N/N=C/c1ccc(C23CC4CC(CC(C4)C2)C3)cc1,-309.8
CN(C)c1ccc(-c2ccccc2)nn1,-148.3
FC(F)Sc1ccc(Nc2ncnc3nc[nH]c23)cc1,-73
Cc1scc(C(=O)N/N=C/c2ccc(Cl)s2)c1C,-93
N#CCN1CCN(CC(=O)Nc2ccc(OCc3ccccc3)cc2)CC1,-62
CCN(CC)S(=O)(=O)c1cccc(-c2nc3n(n2)Cc2ccccc2-3)c1,-86.2
Cc1cccc2c1-c1sc(C(=O)Nc3cccc([N+](=O)[O-])c3C)cc1CO2,-73
O=C(Oc1c(CN2CCOCC2)cc(Cl)c2cccnc12)c1ccccc1F,i
COC(=O)CCC(=O)Nc1nc(-c2ccccc2)cs1,-65
O=C(NCc1cccs1)c1noc2c1CCCCC2,-144
CC(=O)c1ccc(NC(=O)N2CCc3ccccc3C2)cc1,-86.7
NC(=O)c1c(NC(=O)c2cccnc2)sc2c1CCCC2,-221
Cc1cc(=O)[nH]c(N=N/C(=N/Nc2ccccc2C)c2ccccc2)n1,i
COc1ccc(C(=O)Nc2cccc(-c3nnc(-c4ccco4)o3)c2)cc1,-92.6
COc1ccc(/C=C2\SC(=O)N(CCNC(=O)Cc3coc4cc(OC)ccc34)C2=O)cc1,-70
O=C(NC(=S)Nc1ccc(O)cc1)c1ccccc1Cl,-161
CC(=O)Oc1ccc(C(=O)Nc2nnc(C)s2)cc1,-63
CC(=O)c1ccccc1OCCOCCOCCOc1ccccc1C(C)=O,i
O=C(Nc1ccc(O)cc1)c1ccc(C(=O)c2ccccc2)o1,-120.4
CCC(C)NC(=O)c1cc(Sc2nnc(C)s2)nc2ccccc12 (stereo unspecified),-67
O=C(N/N=C/c1ccc(Cl)c([N+](=O)[O-])c1)c1cnccn1,-72
Fc1ccccc1NC(=S)Nc1ccc(Br)cc1,-73.6
Cc1ccc(-c2nc(Nc3cccc(C)c3)sc2CC(=O)O)cc1,-143.3
CC(=O)c1cc2c(=O)c3ccccc3oc2nc1C,-116
CCN1C(=O)/C(=C/N2CCc3ccccc3C2)SC1=S,-107.8
SMILES,aSyn UTR act
O=C(N/N=C/c1ccc2c(c1)OCO2)c1ccc(Br)o1,-250.0
O=C1C(=C2SCCCS2)CC/C1=C\c1ccc(F)cc1,i
CS(=O)c1ccccc1-c1nc(-c2ccc(Cl)cc2)no1 (stereo unspecified),-143.1
Cc1ccc(Nc2cc(C)c3ccc(O)cc3n2)cc1C,-94
Cc1ccc(C(=O)NC2CCC(C)CC2)s1 (stereo unspecified),-91.7
Cc1c(C(=O)N/N=C/c2ccc(N(C)C)cc2)[nH]c2ccc(Cl)cc12,i
CCN(CC)c1cc(C)c2cc(NC(=O)c3ccccc3OC)ccc2n1,-75
CCOC(=O)c1c(C)[nH]c(C(=O)Nc2ccc3c(c2)OCO3)c1C,-99
NC(=O)c1c(NC(=O)c2ccncc2)sc2c1CCCC2,-121
CCOc1ccc2oc(C(=O)NCC3CCCO3)c(C)c2c1 (stereo unspecified),-100.2
Cc1ccc(NC(=S)NC2CCCC2)cc1C,-128
CCOC(=O)N=Nc1c2ccccc2c2nc3no[nH]c3nc12,i
CCCCCN1C=CC(=C2C(=O)c3ccccc3C2=O)C=C1,i
CC(=O)c1ccc(NC(=O)C2CCN(S(=O)(=O)c3cccs3)CC2)cc1,-80
Cc1ccc(NC(=O)Cc2noc3ccccc23)cc1,-173
O=CC1=C(c2ccccc2)Oc2ccccc2O1,-62
CCN1/C(=C/c2sc(-c3ccccc3C)c[n+]2C)Sc2ccccc21,i
CC(=O)c1sc(NC(=O)c2ccc(Cl)cc2)nc1C,-108
CCCCNC(=S)N=Nc1c(O)[nH]c2ccccc12,-81.3
Cn1cc(Cl)c(C(=O)OCC(=O)Nc2nc(-c3ccc(Br)cc3)cs2)n1,-110
CCOC(=O)C1CCN(c2nnc(N3CCCC3=O)s2)CC1,-66
Cc1cc(C)n2ncc(C(=O)Nc3ccc(Cl)c(Cl)c3)c2n1,-106
O=C(NCCC1=CCCCC1)c1ccc(Br)o1,-83
Cc1c(O)c(=O)ccn1Cc1ccccc1,i
COc1ccc(C(=O)NC2=NCCS2)cc1,-91
SMILES,aSyn UTR act
O=C(Nc1nnc(C2CC2)s1)c1ccco1,-74.0
COc1cccc(C(=O)/C=C/Nc2cc(C)ccc2O)c1,-260.9
O=C1NN(c2ccccc2)C(=O)/C1=C/c1coc2ccccc2c1=O,-138.1
O=C1c2sc3nc4ccccc4n3c2C(=O)N1c1ccccc1Cl,-72
CCc1ccc(/C=C2\SC(=S)N(CCCC(=O)Nc3ccc(C(=O)O)cc3)C2=O)cc1,i
Nc1ncccc1OCc1ccc(Cl)c(Cl)c1,-149
Cc1cc(N)n(-c2nc3ccccc3s2)n1,-157
Nc1c(C(=O)c2ccccc2)sc2nsc(SCCN3CCOCC3)c12,-157
COc1cc2c(cc1NC(=O)Nc1ccc(F)cc1)oc1ccccc12,-95
Cc1ccc(C(=O)O/N=C(\N)c2cccnc2)cc1[N+](=O)[O-],-124.8
CN(C)c1ccc(N/C=C/C(=O)c2ccc(F)cc2)cc1,-120
Cc1ccc(-n2cnc3cc(NCc4cccs4)ccc32)cc1,-93.8
CCOC(=O)c1ccc(N2Cc3ccccc3C2=NC(=O)c2cccc([N+](=O)[O-])c2)cc1,-212
CC(C)N1CCc2c(sc(NC(=S)NC(=O)c3ccccc3)c2C#N)C1,-143
N/C(=N\OC(=O)c1ccccc1Cl)c1cccc([N+](=O)[O-])c1,-66.9
